The full ranking holds about 25,000 sequences; the median of “ln(normalized median fluorescence intensity)” is about 7.1, and the highest 2% start at about 10. The list comes from a sample in which the highest values are over-represented; it also holds similar and randomly drawn sequences.
test system: PfSIP2 AP2 domain 1 (GST-tagged); assay: gcPBM binding intensity (ln(normalized median fluorescence intensity)); higher = stronger DNA binding
How it was run: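 GST-fused DNA-binding domains of P. falciparum, expressed in E. coli, were applied at about 25 μg on average for 1 h to an Agilent 4 × 180k array of primer-extended double-stranded 36-bp intergenic genomic probes and negative controls. Binding intensity is the highest Masliner-normalised natural-log median intensity across replicate spots of either probe orientation, measured with Alexa488 anti-GST antibody and a 488 nm scan.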

First: AAGAATATATAGGACACACATACAATAATAAATATA [CACACA_site4119]
Second: ATATTTTATAATTTTACACACCATATAAAATAATTC [CACACA_site2797]
The “gcPBM binding intensity (ln)” value of the first is higher: 7.25 for the first, 7.16 for the second.

Compared with “TTTGCACCGTTTAAGTGTACAGAATTATGACATATA [XGTACX_site6735]”, “TTTATATGTATTAAGTGTACACATATAATGTGTTTG [XGTACX_site6629]” is lower in “gcPBM binding intensity (ln)” value: 11.2 for the first, 7.29 for the second.

Compared with “CATATTTACATTAAGTGTACTTATGAATATATATAC [XGTACX_site7962]”, “TATCAATGGAAAATATATATTTGTATATATGTAATA [XGTACX_negctrl_site257]” is higher in “gcPBM binding intensity (ln)” value: 7.03 for the first, 7.04 for the second.

Going from “ACATGAATATATACACGTACATATATACATATATAT [XGTACX_site5872]” to “AATTTATTTTTAAAAAGTACATACTTAAGAAAACGA [XGTACX_site3660]”, the “gcPBM binding intensity (ln)” value rises from 7.42 to 7.59.

First: CTGTACACTTAAACGGTGCAAAAAGAAAAAAAAGAA
Second: ATATATTATATTATATGTACTTAAAAAAGTGCAAAG [XGTACX_site318]
The “gcPBM binding intensity (ln)” value of the first is higher: 10.9 for the first, 8.67 for the second.

Compared with “TTTTATCATCTTTTTACATTATGTATAAATATTTTC [CACACA_negctrl_site206]”, “AAAACATAAATACATACACACATAATATATATTAAT [CACACA_site109]” is higher in “gcPBM binding intensity (ln)” value: 6.99 for the first, 7.06 for the second.

Going from “ACAAGTATTCCTTTTGCACACCTTTCTGCACCTTAT [CACACA_site3873]” to “TATATATTTTCTTTTGCACACTGTTTTCCTTTTTTT [CACACA_site2739]”, the “gcPBM binding intensity (ln)” value falls from 11.7 to 7.02.

Going from “TTTTATTCCTTCTTTGCACACGTTTAAAAATATATA [CACACA_site2899]” to “ATGTCATAAATGTACGCACACATACATAAACATATA [CACACA_site4530]”, the “gcPBM binding intensity (ln)” value falls from 8.04 to 7.33.

First: TATAAACCCACCTACACACACAACGTAAATGCATTG [CACACA_site2238]
Second: TATAAACGCACCTACACACACAACGTAAATGCATTG [CACACA_site7120]
The “gcPBM binding intensity (ln)” value of the first is lower: 7.01 for the first, 10.6 for the second.

Compared with “TATATAAACCCACCTACACACACAACGTAAATGCAT [CACACA_site8702]”, “CAAATATGTCTTATTCGTACACATATATATATATAT [XGTACX_site8817]” is higher in “gcPBM binding intensity (ln)” value: 7.1 for the first, 9.64 for the second.

Compared with “ATAATGAAAACAAGCACACATACATAAAATAAAATA [CACACA_site3257]”, “CTTTTATGAAACAGTGCACACATAAAAATATATACA [CACACA_site8981]” is higher in “gcPBM binding intensity (ln)” value: 7.04 for the first, 11.3 for the second.

First: TTTTTAATTTTATATACACACATAAAATATATGAAG [CACACA_site3145]
Second: AACATATATAAATACACACACATATATATATGAAAT [CACACA_site4312]
The “gcPBM binding intensity (ln)” value of the first is lower: 7.01 for the first, 7.05 for the second.

Compared with “TCATAATGAAAACAAGCACACATACATAAAATAAAA [CACACA_site9069]”, “TTTATGAAACAGTGCACACATAAAAATATATACATA [CACACA_site2992]” is higher in “gcPBM binding intensity (ln)” value: 7.01 for the first, 11 for the second.

Compared with “ATTTTGTTATGAAACACACACATATAAATATAAATA [CACACA_site7679]”, “TTTATGAAACAGTGCACACATAAAAATAAATACATA [CACACA_site5631]” is higher in “gcPBM binding intensity (ln)” value: 7.26 for the first, 11.2 for the second.

Compared with “AAAAAAAATATGAAAACACACATATATAAATAAATA [CACACA_site113]”, “AAATATAAACTCAGCACACAAACATATATATGTCAT [CACACA_site4004]” is higher in “gcPBM binding intensity (ln)” value: 6.89 for the first, 6.91 for the second.

Compared with “TCCTTTTGAACCCTTTTTCTCACAAGACCTTTATAT [TGCATGCA_negctrl_site413]”, ATGTTTTAATGAGGTTTGCACTATATTTTAATGAAC is higher in “gcPBM binding intensity (ln)” value: 7.05 for the first, 8.64 for the second.

Going from “AATATTAAACAAAATAAATATATAAAAAATAAATAA [GTGCAC_negctrl_site93]” to “ATGAATATAATGAAGTGTACATAAAAATAATAAATA [XGTACX_site2481]”, the “gcPBM binding intensity (ln)” value rises from 6.79 to 7.11.

First: GGACATTTTTATAAGGTGCACGGTTTTGATATTACT [GTGCAC_site9892]
Second: GTACATATATACATTACACACGGTTTGATTTAAAAA [CACACA_site3379]
The “gcPBM binding intensity (ln)” value of the first is higher: 11.1 for the first, 7.26 for the second.

First: TCACATTTTGGACACGTGCACATATATTTGATACAT
Second: ATGCGTTAATCTATATATATTATGTATAGATTTTCA [CACACA_negctrl_site1650]
The “gcPBM binding intensity (ln)” value of the first is higher: 8.43 for the first, 6.81 for the second.

Compared with “TGCCCTTTGGTTATAACACACATGCACACGTAAATA [CACACA_site7750]”, “TGCCCTTTGGTTATAACACACATGCACCCGTAAATA [CACACA_site3842]” is higher in “gcPBM binding intensity (ln)” value: 7.71 for the first, 11.9 for the second.

Compared with “CTTTGGTTATAACACACATGCACACGTAAATAAATA [TGCATGCA_site976]”, “AGACAATTTTTTAGTACACACATATAGATATATAAA [CACACA_site6832]” is lower in “gcPBM binding intensity (ln)” value: 7.63 for the first, 7.39 for the second.

Going from “AAAAAAAAATATATATATATATATATATAATAAAAA [CACACA_negctrl_site639]” to “ATATGCACTCATTGTGCACACGCATATTACGAAAAG [CACACA_site2637]”, the “gcPBM binding intensity (ln)” value rises from 7.48 to 11.

Going from “ATGCACTCATTGTGCACACGCATATTACGAAAAGAA [CACACA_site2638]” to “TGTGTTCATATATGCACACGCATATATATTATTGTT [CACACA_site3822]”, the “gcPBM binding intensity (ln)” value falls from 10.2 to 7.02.

Going from “ATATATAATAATTGTAGTACAATTAATAAATAAAAT [XGTACX_site3840]” to “TATATATTATAAAATTGTACATATATTAAATTTTTT [XGTACX_site5852]”, the “gcPBM binding intensity (ln)” value falls from 7.08 to 6.93.

First: TATGCACCCAGACACACACACACAACTAAAAAATAA [CACACA_site2567]
Second: TAATTATGCAGACACACACACACACCCAACTAAAAA [CACACA_site2569]
The “gcPBM binding intensity (ln)” value of the first is higher: 10.7 for the first, 7.27 for the second.

Going from “TGCACGCACAGACACACACACAACTAAAAAATAATG [CACACA_site7250]” to “TACAAATATATATGCACACACATATACATACATATA [CACACA_site2182]”, the “gcPBM binding intensity (ln)” value falls from 7.33 to 7.31.

First: TACAAACACCCATATACACACAAAAAAAAAATAAAA [CACACA_site5421]
Second: GAAATGTGATAATATACACACACGCATATATATATA [CACACA_site4332]
The “gcPBM binding intensity (ln)” value of the first is lower: 7.05 for the first, 9.04 for the second.

Going from “TGTGCACGCATATACACACACAAATACAATGATAAA [CACACA_site6656]” to “AAACAAAAAATATATACACACTAAACATAAAAAAAA [CACACA_site4185]”, the “gcPBM binding intensity (ln)” value falls from 10.6 to 6.86.

Going from “TATGTGCACCCATATACACACACAAATACAATGATA [CACACA_site8295]” to “TAATGATAAATACATACACACAAAAAATGATATATA [CACACA_site7258]”, the “gcPBM binding intensity (ln)” value falls from 12.3 to 6.86.

Going from “GGTGCACCCATATACACACACAAATACAATGATAAA [CACACA_site1132]” to “TCACCATATAAACGTGCACACTACAAAAATATATAA [CACACA_site5413]”, the “gcPBM binding intensity (ln)” value falls from 12.4 to 11.

Going from “TGGGCACCCATATACACACACAAATACAATGATAAA [CACACA_site4762]” to “CTATTTTATATGTGCACACATATACACCCACAAATA [CACACA_site1131]”, the “gcPBM binding intensity (ln)” value rises from 8.64 to 9.31.

First: AATGTGATAATATACACACACGCATATATATATATA [CACACA_site323]
Second: CATATAAAAATGTGCACACACACACCCATATATATT [CACACA_site1526]
The “gcPBM binding intensity (ln)” value of the first is higher: 9.89 for the first, 9.06 for the second.

Source: the supplement of paper PMC11417369
